# In all, about 420,000 compounds went through this assay and about 64,000 (15%) were called active. Roughly 27% stayed inconclusive and do not appear here. Calls follow the shape of the dose curve; as a rule, active = well fitted inhibition curve with a large enough effect; inconclusive = small, poorly fitted or top-dose-only effect; inactive = flat fitted curve, though single readings scatter. Not all results are given here. Entries that show only a call come without a potency.
# Test: qHTS for Inhibitors of human tyrosyl-DNA phosphodiesterase 1 (TDP1): qHTS in cells in absence of CPT; also: nearly all actives have a fitted effect of over 55% in size
# Conditions: DT40 Tdp1-/- hTDP1 cells, no CPT, ATP luminescence, 48 h; activity change, negative = growth inhibition: at 46.2 µM (top of the series)
# How it was run: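 Luminescent ATP content (CellTiter-Glo) served as the growth readout. Knockout chicken DT40 cells expressing human TDP1 were exposed to compounds without camptothecin for a minimum 48 hr at 37 °C.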
# Potency is read from the fitted curve at half-maximal effect.
row,Compound,Potency
1,Cc1ccc(S(=O)(=O)N[C@H]2CCC[C@@H]2O)cc1,inactive
2,O=C(NCCCc1ccccc1)C1CCC(CNc2c(N3CCCCC3)c(=O)c2=O)CC1 (stereo unspecified),inactive
3,COCCn1c(N)c(N(Cc2ccccc2)C(=O)C2CCCCC2)c(=O)[nH]c1=O,inactive
4,COc1cccc(CNC(=O)CCN2C(=S)NC(C)(C)CC2C)c1 (stereo unspecified),inactive
5,CNC(=S)NNC(=O)c1ccc(N(C)C)cc1,inactive
6,Cc1cccc(C(=O)OCC(=O)Nc2ccc(F)cc2)c1,inactive
7,O=C1CSc2ccc(C(=O)NCc3ccccn3)cc2N1,inactive
8,COc1ccc(N2CC(NS(=O)(=O)c3ccc4ccccc4c3)CC2=O)cc1 (stereo unspecified),23.1 µM (active)
9,COc1ccc(CNC(=O)[C@@H]2CC=C[C@@H]3CCN(C4CC4)C(=O)[C@@H]32)cc1,inactive
10,Cc1noc(C)c1-c1nccc(N2CCOCC2)n1,inactive
11,CN(C)CCOc1cccc(Br)c1,inactive
12,Nc1ccc(C(=O)NCc2ccccc2)cc1,inactive
13,CC(C)(C)CN1C(=O)C(=O)NC[C@H]1Cc1cccc2ccccc12,inactive
14,Cc1ccc(S(=O)(=O)NCC(=O)N(CC(=O)NCC2CCCO2)c2cccc(F)c2)cc1 (stereo unspecified),inactive
15,CN(C(=O)COC(=O)c1cc(=O)[nH]c2ccccc12)C1CCCCC1,inactive
16,CN(c1ccccc1)S(=O)(=O)c1ccc(Cl)c(C(=O)NCCc2c[nH]c3ccccc23)c1,8.2 µM (active)

row,Compound,Potency
1,CC(C)n1c(NCc2c[nH]c3ccccc23)nc2ccccc21,13 µM (active)
2,Cc1ccc(C)c(N2CCN(S(=O)(=O)c3ccc4c(c3)C(C(C)C)C(=O)N4)CC2)c1 (stereo unspecified),18.4 µM (active)
3,Nc1nonc1-n1nnc(C(=O)N/N=C/c2cc(Br)ccc2O)c1CSC1=NCCS1,6.51 µM (active)
4,Cn1cnnc1SCC(=O)Nc1ccc(N2CCOCC2)cc1,inactive
5,Cc1ccnc(NC(=O)c2ccc(Cl)c([N+](=O)[O-])c2)c1,inactive
6,O=C(CN1C(=O)NC(Cc2c[nH]c3ccccc23)C1=O)Nc1ccccc1C(F)(F)F (stereo unspecified),inactive
7,CCC(CC)C(=O)Nc1cc(C(=O)OC)cc(C(=O)OC)c1,inactive
8,CSC1=NC2(C)CCCCC2C12C=CC(=O)C=C2 (stereo unspecified),inactive
9,Cc1ccccc1NC(=O)COc1cccc2c1CCNC2=O,inactive
10,COc1ccccc1Nc1ncnc2c1oc1ccccc12,11.6 µM (active)
11,COc1ccc(C(=O)Nc2onc3c2CCCC3)cc1,inactive
12,Cc1ccc(SC(=O)COc2ccc(C)c(C)c2)cc1,inactive
13,O=C(CN1CCN(S(=O)(=O)c2ccc(F)cc2)CC1)NC1CC1,inactive
14,CCOC(=O)COc1nc(C)cc(C(F)(F)F)c1C#N,inactive
15,CCOc1ccc(NC(=O)CC2NCCNC2=O)cc1 (stereo unspecified),inactive

# From PubChem BioAssay AID686978 (National Center for Advancing Translational Sciences (NCATS), 2013)
